The text below walks through data of PubChem BioAssay AID504697 (The Scripps Research Institute Molecular Screening Center, 2011).

Unmarked numbers belong to inactive results. Activity calls are given as the source filed them.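 Rule for the calls: active = EC50 at or below 10 µM; inactive = EC50 above 10 µM.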

This assay in a line: fluorescence interference artefacts, compound only, dose response, artefact control for cardiac thin filament activator project, biochemical, no RTF in test wells (AID 504697).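 Note: emission near 535 nm under roughly 485 nm excitation as for IANBD.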 As to conditions: artifact counterscreen.

`O=C(CN1CCN(c2ccccc2F)CC1)Nc1cccnc1Cl`: the EC50 (as a rule, the concentration that produces a half-maximal response) is more than 71.5 µM.

With `Cc1cc(Cl)nc(N)n1`, the EC50 was more than 71.4 µM.

Turning to `CN1C(=O)/C(=C/c2ccc(N3CCCCCC3)o2)C(=O)NC1=S`, the EC50 is 5 µM (active).

Regarding `COc1ccc(OC)c(-n2c(O)c(C=NCCN3CCNCC3)c(=O)[nH]c2=S)c1`, the EC50 is more than 71.5 µM.

Turning to `O=[N+]([O-])c1ccc(N2CCCC2)c2ncccc12`, the EC50 was 23.5 µM.

With `O=c1[nH]c(=O)n(Cc2ccc(F)cc2)c(O)c1/C=N/Nc1ccccc1`, the EC50 was more than 71.5 µM.

For `Cc1ccc(-n2c(O)c(/C=C/C=Nc3ccccc3)c(=O)[nH]c2=O)cc1`, the EC50 is 10.6 µM.

`O=[N+]([O-])c1ccc(N2CCCCCC2)c2nonc12`: the EC50 is 1.17 µM (active).

Take `Cc1cc(N2CCCC2)ccc1C=C(C#N)C#N`: the EC50 is 14.4 µM.

With `C/C(=N\N1CCCCC1c1cccnc1)c1c(O)n(C2CCCCC2)c(=S)[nH]c1=O` (centres undefined), the EC50 was 39.3 µM.

For the molecule `C=CCN1C(=O)/C(=C/c2ccc(N3CCOCC3)o2)C(=O)NC1=S`, the EC50 is 14 µM.

For the molecule `CCC1(C)OC(c2ccccc2)=C/C(=C/C=C2C(=O)NC(=O)NC2=O)O1` (centres undefined), the EC50 was 2.73 µM (active).

Consider `CC(=O)OCC[N+](C)(C)C`, for which the EC50 is > 71.4 µM [compound-only fluorescence in RTF assay buffer with Ca2+ (no RTF in test wells)].

For `CNS(=O)(=O)c1ccc(N=Cc2c(O)n(-c3ccccc3)c(=O)[nH]c2=O)cc1`, the EC50 is more than 71.5 µM.
